According to PubChem BioAssay:
Active and inactive are the calls of the source.

Legend:
[1] = test system: PRMT1 (protein arginine N-methyltransferase 1); assay: PRMT1 binders on small-molecule microarrays, primary screen, biochemical, small-molecule microarray, 635 nm fluorescence (AID 1088); details: small-molecule microarray binding, higher = more signal;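 also: binding of Prmt1 protein to compounds spotted on small-molecule microarray slides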
[2] = yeast growth modulation, basal conditions, primary screen, YJM789 clinical isolate, OD600, 24 h (AID 1089);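 also: growth of clinical yeast isolate S. cerevisiae YJM 789 seeded 1000 cells per well; test concentration not given here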; details: S. cerevisiae YJM789 growth, higher = more signal, called active from +8 up or from −8 down
[3] = fission yeast growth modulation, primary screen, strain 972, OD600, 24 h, no modulator (AID 1090);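 also: basal condition with compound alone and no growth modifier present; test concentration not given here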; details: S. pombe 972 growth, higher = more signal, called active from +8 up or from −8 down
[4] = S. cerevisiae growth modulation with rapamycin, primary screen, strain BY4716, OD600, 96 h (AID 1091); details: higher = more signal, called active from +8 up or from −8 down; also: test concentration not given here
[5] = molecular target: Torsin-1A-interacting protein 2 (Homo sapiens) (UniProt Q8NFQ8); assay: LULL1 binders on small-molecule microarray, primary screen, cell lysate, human LULL1 lysate, 635/667 nm fluorescence (AID 1092); details: hLULL1 lysate binding, 635 nm fluorescence, higher = more signal;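 also: probe is lysate of COS7 cells overexpressing human LULL1; score merges per-feature 667 nm fluorescence with signal-to-noise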
[6] = E. coli growth modulation, two-sided OD650, primary screen, E. coli filamentation project, strain DRC41, 24 h (AID 1093); details: OD650, 24 h, higher = more signal, called active from +8 up or from −8 down;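 also: MC1000 strain lacking acrAB efflux and sulA so SOS filamentation is blocked; test concentration not given here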
[7] = small-molecule microarray binders of probe aLefty2, primary screen, biochemical, biotinylated probe, 635/667 nm fluorescence (AID 1094); details: higher = more signal;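 also: score merges spot fluorescence near 667 nm with spot signal-to-noise ratio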
[8] = test system: Noggin (protein binding on small-molecule microarray); assay: Noggin binders on small-molecule microarray, primary screen, biochemical, 635/667 nm fluorescence (AID 1095); details: 635 nm fluorescence, higher = more signal;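 also: score merges 667 nm feature fluorescence with signal to noise over triplicate slides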
[9] = molecular target: Neurogenic locus notch homolog protein 3 (Homo sapiens) (UniProt Q9UM47); assay: NOTCH3 binders on small-molecule microarray, primary screen, biochemical, 635/667 nm fluorescence (AID 1096); details: NOTCH3 binding, 635 nm fluorescence, higher = more signal
[10] = small-molecule microarray binders of probe aEGFR, primary screen, biochemical, biotinylated probe, 635/667 nm fluorescence (AID 1097); details: higher = more signal;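 also: probe is a biotinylated anti-EGFR antibody binding compounds printed on slides; score combines fluorescence near 667 nm and signal to noise of each spot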
[11] = test system: Plasmodium falciparum Sir2 (PF13_0152, Sir2A); assay: pfSir2 binders on small-molecule microarrays, primary screen, biochemical, small-molecule microarray, 635 nm fluorescence (AID 1098); details: small-molecule microarray binding, fluorescence 635 nm; higher = more signal;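 also: score merges spot fluorescence intensity with its signal-to-noise ratio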
[12] = small-molecule microarray binders of probe aDKK1, primary screen, biochemical, biotinylated probe, 635/667 nm fluorescence (AID 1099); details: higher = more signal;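 also: score merges 667nm spot fluorescence with signal to noise across triplicate slides; reference of the scale not given here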
[13] = small-molecule microarray binders of probe aCHRDL2, primary screen, biochemical, biotinylated probe, 635/667 nm fluorescence (AID 1100); details: higher = more signal
[14] = splicing luciferase reporter signal modulators, primary screen, spliceosome inhibition project, cell-based, HEK293, splice +/- reporter (AID 1101); details: luminescence, 24 h, higher = more signal, called active from +8 up or from −8 down;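 also: HEK293 cells carrying a splicing-competent luciferase reporter gene; test concentration not given here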
[15] = molecular target: Fibroblast growth factor 10 (Homo sapiens) (UniProt O15520); assay: FGF10 binders on small-molecule microarrays, primary screen, biochemical, small-molecule microarray, 635 nm fluorescence (AID 1102); details: FGF10 binding, fluorescence 635 nm, higher = more signal
[16] = test system: glycogen synthase kinase-3 (GSK3A per assay name; protocol says GSK3B); assay: GSK3 binders on small-molecule microarrays, primary screen, biochemical, small-molecule microarray, 635 nm fluorescence, GSK3A (AID 1103); details: small-molecule microarray binding, fluorescence 635 nm; higher = more signal; also: the record names both GSK3A and GSK3B
[17] = molecular target: Epidermal growth factor receptor (Homo sapiens) (UniProt P00533); assay: EGFR binders on small-molecule microarrays, primary screen, biochemical, small-molecule microarray, 635 nm fluorescence (AID 1104); details: EGFR binding, higher = more signal;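 also: score merges 667 nm emission intensity with spot signal to noise over triplicate slides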
[18] = molecular target: Follistatin-related protein 3 (Homo sapiens) (UniProt O95633); assay: FSTL3 binders on small-molecule microarrays, primary screen, biochemical, small-molecule microarray, 635 nm fluorescence (AID 1105); details: FSTL3 binding, higher = more signal;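 also: score merges emission near 667 nm and signal to noise per printed spot across three slides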
[19] = molecular target: Dickkopf-related protein 1 (Homo sapiens) (UniProt O94907); assay: DKK1 binders on small-molecule microarrays, primary screen, biochemical, small-molecule microarray, 635 nm fluorescence scan (AID 1106); details: DKK1 binding, higher = more signal;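 also: score merges emission near 667 nm with signal to noise over three replicate slides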
[20] = test system: Inhibin beta A chain (activin A); assay: INHBA (activin A) binders on microarrays, primary screen, biochemical, small-molecule microarray, 635 nm fluorescence scan (AID 1107); details: small-molecule microarray binding, higher = more signal;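 also: mouse activin A protein probed at 4.33 µg/mL on printed slides; score merges bound-protein fluorescence near 667 nm with spot signal-to-noise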

Fibroblast growth factor 10 (Homo sapiens), sequence (O15520 whole entry, looked up): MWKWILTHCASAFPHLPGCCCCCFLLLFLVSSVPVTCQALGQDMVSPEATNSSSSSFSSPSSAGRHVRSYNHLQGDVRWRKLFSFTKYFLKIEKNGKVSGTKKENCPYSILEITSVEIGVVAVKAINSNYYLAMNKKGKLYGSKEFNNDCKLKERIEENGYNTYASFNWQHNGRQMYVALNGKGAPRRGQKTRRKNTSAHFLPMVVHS
Dickkopf-related protein 1 (Homo sapiens), sequence (O94907 whole entry, looked up): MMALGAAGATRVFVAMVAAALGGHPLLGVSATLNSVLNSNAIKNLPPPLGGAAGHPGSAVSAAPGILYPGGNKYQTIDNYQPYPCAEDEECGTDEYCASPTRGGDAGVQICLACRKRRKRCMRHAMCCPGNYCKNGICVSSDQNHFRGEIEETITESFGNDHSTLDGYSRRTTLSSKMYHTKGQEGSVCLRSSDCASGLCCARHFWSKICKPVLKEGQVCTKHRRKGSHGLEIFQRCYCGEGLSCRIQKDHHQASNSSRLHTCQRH
Torsin-1A-interacting protein 2 (Homo sapiens), sequence (Q8NFQ8 whole entry, looked up): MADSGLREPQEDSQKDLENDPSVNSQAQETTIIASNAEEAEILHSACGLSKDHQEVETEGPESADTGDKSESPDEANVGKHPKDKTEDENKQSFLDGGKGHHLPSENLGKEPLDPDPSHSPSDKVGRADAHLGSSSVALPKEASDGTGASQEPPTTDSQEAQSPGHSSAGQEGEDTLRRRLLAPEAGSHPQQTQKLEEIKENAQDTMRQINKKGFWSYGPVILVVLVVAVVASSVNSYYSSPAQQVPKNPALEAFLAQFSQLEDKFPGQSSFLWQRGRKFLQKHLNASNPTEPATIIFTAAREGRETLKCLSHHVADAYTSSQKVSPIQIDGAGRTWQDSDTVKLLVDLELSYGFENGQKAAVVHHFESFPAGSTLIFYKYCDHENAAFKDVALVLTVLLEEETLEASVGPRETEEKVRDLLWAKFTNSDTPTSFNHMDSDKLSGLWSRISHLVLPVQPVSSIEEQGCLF
Neurogenic locus notch homolog protein 3 (Homo sapiens), sequence (Q9UM47 whole entry, looked up): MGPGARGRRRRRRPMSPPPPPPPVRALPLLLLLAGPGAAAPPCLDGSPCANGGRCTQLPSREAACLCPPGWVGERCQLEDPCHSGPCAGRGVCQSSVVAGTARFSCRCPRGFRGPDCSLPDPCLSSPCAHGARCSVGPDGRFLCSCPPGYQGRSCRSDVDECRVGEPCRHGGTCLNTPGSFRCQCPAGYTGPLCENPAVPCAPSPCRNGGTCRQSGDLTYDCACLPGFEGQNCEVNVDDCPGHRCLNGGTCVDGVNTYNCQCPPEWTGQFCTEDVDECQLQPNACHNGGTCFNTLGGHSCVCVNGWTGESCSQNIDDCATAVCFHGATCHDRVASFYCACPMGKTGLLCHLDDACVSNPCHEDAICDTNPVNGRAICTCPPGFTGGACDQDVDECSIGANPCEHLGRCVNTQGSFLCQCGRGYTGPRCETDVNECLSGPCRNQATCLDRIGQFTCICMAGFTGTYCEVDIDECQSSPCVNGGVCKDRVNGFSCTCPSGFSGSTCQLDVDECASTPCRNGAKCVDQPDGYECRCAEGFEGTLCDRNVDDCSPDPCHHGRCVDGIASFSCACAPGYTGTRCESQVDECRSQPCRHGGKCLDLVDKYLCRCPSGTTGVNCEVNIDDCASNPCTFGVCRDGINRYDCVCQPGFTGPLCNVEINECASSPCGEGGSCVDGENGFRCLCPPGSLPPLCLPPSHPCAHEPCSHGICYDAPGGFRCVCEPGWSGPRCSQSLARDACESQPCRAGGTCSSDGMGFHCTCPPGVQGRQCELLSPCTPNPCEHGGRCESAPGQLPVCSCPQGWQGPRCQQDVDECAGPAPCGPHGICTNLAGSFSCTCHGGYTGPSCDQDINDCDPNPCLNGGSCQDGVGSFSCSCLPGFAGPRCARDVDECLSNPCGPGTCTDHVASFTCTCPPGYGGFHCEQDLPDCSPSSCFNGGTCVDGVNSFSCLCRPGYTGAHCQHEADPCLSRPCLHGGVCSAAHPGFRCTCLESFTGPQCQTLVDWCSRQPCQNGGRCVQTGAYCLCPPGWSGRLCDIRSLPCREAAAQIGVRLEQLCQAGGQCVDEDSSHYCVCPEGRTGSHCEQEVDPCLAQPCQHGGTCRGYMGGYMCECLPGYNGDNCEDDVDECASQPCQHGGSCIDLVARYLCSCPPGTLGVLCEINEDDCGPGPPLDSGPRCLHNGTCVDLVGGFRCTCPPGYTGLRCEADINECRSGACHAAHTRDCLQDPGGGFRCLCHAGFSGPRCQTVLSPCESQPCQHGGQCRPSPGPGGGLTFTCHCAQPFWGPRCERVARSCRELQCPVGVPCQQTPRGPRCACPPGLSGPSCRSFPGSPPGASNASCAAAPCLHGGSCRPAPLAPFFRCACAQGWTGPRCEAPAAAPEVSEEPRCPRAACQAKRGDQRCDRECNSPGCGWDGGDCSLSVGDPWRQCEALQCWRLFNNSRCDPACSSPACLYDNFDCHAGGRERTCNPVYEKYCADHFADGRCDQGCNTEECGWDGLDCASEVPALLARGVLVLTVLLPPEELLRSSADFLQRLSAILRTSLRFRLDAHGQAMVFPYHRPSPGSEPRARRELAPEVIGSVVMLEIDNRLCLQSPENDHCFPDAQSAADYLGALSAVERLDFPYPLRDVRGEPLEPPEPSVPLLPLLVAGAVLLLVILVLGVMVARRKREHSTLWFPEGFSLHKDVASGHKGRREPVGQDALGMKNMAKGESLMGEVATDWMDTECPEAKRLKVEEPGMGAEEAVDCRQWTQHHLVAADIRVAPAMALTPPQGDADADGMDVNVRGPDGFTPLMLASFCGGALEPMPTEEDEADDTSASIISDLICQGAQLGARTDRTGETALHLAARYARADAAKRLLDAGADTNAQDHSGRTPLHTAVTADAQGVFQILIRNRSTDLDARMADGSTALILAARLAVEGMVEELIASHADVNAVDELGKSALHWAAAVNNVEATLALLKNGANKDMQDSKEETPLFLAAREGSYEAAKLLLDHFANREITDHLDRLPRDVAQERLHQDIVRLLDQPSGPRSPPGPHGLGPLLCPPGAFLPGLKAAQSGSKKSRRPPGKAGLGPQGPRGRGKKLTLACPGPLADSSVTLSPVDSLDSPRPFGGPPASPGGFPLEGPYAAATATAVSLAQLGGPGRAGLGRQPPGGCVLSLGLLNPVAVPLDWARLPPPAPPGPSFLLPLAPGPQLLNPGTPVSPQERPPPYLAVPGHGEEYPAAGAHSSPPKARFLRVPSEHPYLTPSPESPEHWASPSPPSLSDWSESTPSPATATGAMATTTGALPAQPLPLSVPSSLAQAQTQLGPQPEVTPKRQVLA
Follistatin-related protein 3 (Homo sapiens), sequence (O95633 whole entry, looked up): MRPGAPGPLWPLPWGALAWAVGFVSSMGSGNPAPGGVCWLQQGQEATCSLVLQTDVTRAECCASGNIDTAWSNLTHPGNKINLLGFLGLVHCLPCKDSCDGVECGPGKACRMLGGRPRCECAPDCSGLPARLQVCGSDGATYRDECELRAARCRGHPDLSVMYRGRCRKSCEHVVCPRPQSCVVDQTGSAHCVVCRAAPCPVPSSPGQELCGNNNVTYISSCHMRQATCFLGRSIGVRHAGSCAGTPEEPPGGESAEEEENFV
Epidermal growth factor receptor (Homo sapiens), sequence (P00533 whole entry, looked up): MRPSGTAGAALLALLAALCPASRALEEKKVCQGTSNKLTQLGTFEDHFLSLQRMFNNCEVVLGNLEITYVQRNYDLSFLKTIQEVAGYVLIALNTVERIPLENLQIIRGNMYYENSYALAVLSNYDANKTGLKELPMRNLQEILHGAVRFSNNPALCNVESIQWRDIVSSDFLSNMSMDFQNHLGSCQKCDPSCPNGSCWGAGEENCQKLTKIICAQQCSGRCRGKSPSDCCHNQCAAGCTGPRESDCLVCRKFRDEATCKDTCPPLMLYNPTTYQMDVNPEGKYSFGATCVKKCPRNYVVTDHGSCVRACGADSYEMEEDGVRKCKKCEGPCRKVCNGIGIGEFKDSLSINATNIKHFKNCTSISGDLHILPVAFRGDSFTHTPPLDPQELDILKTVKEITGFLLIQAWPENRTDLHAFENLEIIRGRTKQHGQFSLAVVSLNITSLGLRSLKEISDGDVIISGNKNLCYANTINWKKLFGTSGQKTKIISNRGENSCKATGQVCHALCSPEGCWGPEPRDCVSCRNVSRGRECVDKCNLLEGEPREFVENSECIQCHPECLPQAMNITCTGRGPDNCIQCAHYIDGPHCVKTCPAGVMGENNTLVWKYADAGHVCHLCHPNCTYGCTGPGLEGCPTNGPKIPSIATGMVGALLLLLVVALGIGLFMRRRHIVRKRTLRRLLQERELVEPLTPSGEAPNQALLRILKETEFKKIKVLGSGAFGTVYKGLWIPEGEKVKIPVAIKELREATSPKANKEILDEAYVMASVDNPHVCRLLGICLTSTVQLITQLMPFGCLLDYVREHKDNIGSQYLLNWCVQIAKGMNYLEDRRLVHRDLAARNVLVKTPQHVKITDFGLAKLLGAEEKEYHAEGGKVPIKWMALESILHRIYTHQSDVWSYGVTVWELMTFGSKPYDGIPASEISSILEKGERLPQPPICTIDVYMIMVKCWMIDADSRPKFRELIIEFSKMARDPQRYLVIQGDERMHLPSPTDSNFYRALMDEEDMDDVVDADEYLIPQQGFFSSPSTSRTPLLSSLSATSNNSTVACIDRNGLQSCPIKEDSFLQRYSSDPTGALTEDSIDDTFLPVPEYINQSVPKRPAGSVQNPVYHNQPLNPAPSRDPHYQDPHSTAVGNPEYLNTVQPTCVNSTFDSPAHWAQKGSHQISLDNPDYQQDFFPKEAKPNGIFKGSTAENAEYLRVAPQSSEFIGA

SMILES | composite z-score [1] | z-score [2] | z-score [3] | z-score [4] | composite z-score [5] | z-score [6] | composite z-score [7] | composite z-score [8] | composite z-score [9] | composite z-score [10] | composite z-score [11] | composite z-score [12] | composite z-score [13] | z-score [14] | composite z-score [15] | composite z-score [16] | composite z-score [17] | composite z-score [18] | composite z-score [19] | composite z-score [20]
O=C1NC(=O)C2C1C=CC(C(O)c1cccs1)N2Nc1ccccn1 (stereo not given) | 0.394 | 0.378 (inactive) | -0.31 (inactive) | 0.206 (inactive) | 1.12 | -0.248 (inactive) | 0.305 | 0.0671 | 0.242 | 0.119 | 0.809 | 0.53 | 0.601 | 0.566 (inactive) | 0.797 | 0.182 | 0.727 | 0.292 | 0.283 | 0.538
COc1ccc([Si](C)(C)[C@H]2[C@H](CC(=O)N(CCO)Cc3ccccc3)O[C@@]3(C(=O)N(Cc4cccc(N5C(=O)c6cccc7cccc5c67)c4)c4ccccc43)[C@@H]2C)cc1 | 1.19 | -1.64 (inactive) | -0.897 (inactive) | 2.79 (inactive) | 1.72 | 1.02 (inactive) | -0.0158 | 0.315 | 0.228 | -0.378 | 0.803 | -0.534 | 0.0901 | -2.5 (inactive) | 0.158 | 0.0107 | 0.148 | 0.303 | 0.491 | 0.9
C=CCOC(=O)[C@@H]1[C@H]2C(=O)O[C@H](c3ccccc3)[C@H](c3ccccc3)N2[C@H](c2ccc(OCCOC(=O)[C@H]3C[C@H]4C(=O)N[C@@H](CCCC[N+](C)(C)C)C(=O)N4[C@H]3c3cccc(OCCO)c3)cc2)[C@@]12C(=O)Nc1ccc(I)cc12 | 1.59 | 0.904 (inactive) | 1.04 (inactive) | 4.48 (inactive) | 2.34 | 0.254 (inactive) | 0.0631 | 1.45 | 1.13 | 0.0527 | 1.53 | 0.135 | -0.0036 | -0.241 (inactive) | 1.21 | 1.29 | 1.32 | 1.43 | 1.7 | 0.538
COCCOC(=O)N1C(=O)[C@@]2(c3cc(C#CC4=CCCCC4)ccc31)[C@H](c1ccc(OCCO)cc1)N1[C@H](c3ccccc3)[C@H](c3ccccc3)OC(=O)[C@H]1[C@@H]2C(=O)Nc1nc2ccccc2s1 | 1.55 | 1.09 (inactive) | 1.04 (inactive) | 3.21 (inactive) | 3.06 | 1.9 (inactive) | -0.0242 | 0.772 | 1.08 | -0.0164 | 0.581 | 0.0643 | 0.153 | -0.831 (inactive) | 1.08 | 1.29 | 0.287 | 1.12 | 0.521 | 0.462
CCCNC(=O)[C@@]1(c2ccc([N+](=O)[O-])cc2)CC(=O)N(CC23CC4CC(CC(C4)C2)C3)[C@@H]1c1ccc(CO)cc1I | 1.14 | 0.804 (inactive) | 1 (inactive) | 5.52 (inactive) | 1.53 | 0.136 (inactive) | 0.0962 | 0.367 | 0.243 | 0.141 | 0.441 | 0.563 | 0.195 | 1.58 (inactive) | 0.193 | 0.588 | 0.27 | 0.236 | 0.0305 | 0.655
Cc1ccc(S[C@]2(C(=O)NCCCN(C)C)CC(=O)N(C(C)C)[C@@H]2c2ccc(CO)cc2I)cc1 | 1.05 | -1.25 (inactive) | -2.91 (inactive) | -1.13 (inactive) | 2.88 | 0.0601 (inactive) | -0.0654 | -0.521 | -0.0055 | -0.142 | 1.37 | 0.17 | 0.789 | -1.44 (inactive) | -0.238 | -0.627 | -0.228 | -0.137 | -0.827 | 1.1
O=C1C2C=CC(C(O)c3ccccn3)N(Nc3ccccc3F)C2C(=O)N1c1ccccc1 (stereo not given) | 0.0392 | 0.839 (inactive) | 0.0161 (inactive) | -0.207 (inactive) | 1 | -0.717 (inactive) | -0.0561 | 0.0291 | -0.584 | -0.0581 | 0.205 | 0.19 | 0.461 | -0.0196 (inactive) | 0.0698 | -0.0392 | 0.0563 | -0.0532 | 0.124 | 0.926
COCCOC(=O)N1C(=O)[C@@]2(c3cc(C#CCC(C(=O)OC)C(=O)OC)ccc31)[C@H](c1ccccc1OCCO)N1[C@H](c3ccccc3)[C@H](c3ccccc3)OC(=O)[C@H]1[C@@H]2C(=O)Nc1nc2ccccc2s1 | 1.5 | -1.03 (inactive) | -0.573 (inactive) | 1.95 (inactive) | 2.22 | 4.28 (inactive) | 0.0416 | 1.05 | 1.05 | 0.0632 | 1.46 | 0.514 | 0.641 | -1.04 (inactive) | 1.33 | 1.14 | 0.692 | 1.4 | 0.785 | 1.1
C=CCNC(=O)[C@H]1[C@@H]2C(=O)O[C@@H](c3ccccc3)[C@@H](c3ccccc3)N2[C@@H](c2ccc(OCCO)cc2)[C@]12C(=O)N(C(=O)OCCOC)c1ccc(C#CC3(O)CCCCCC3)cc12 | 1.54 | 1.95 (inactive) | 0.97 (inactive) | 6.64 (inactive) | 2.42 | 1.08 (inactive) | -0.0319 | 1.6 | 1.04 | 0.122 | 1.55 | 0.456 | 0.33 | -0.569 (inactive) | 1.42 | 1.31 | 1.02 | 1.48 | 1.23 | 1.18
NC(=O)NCC#Cc1ccc2c(c1)[C@]1(C(=O)N2)[C@H](c2ccccc2OCCO)N2[C@H](c3ccccc3)[C@H](c3ccccc3)OC(=O)[C@H]2[C@@H]1C(=O)N1CCCCCCC1 | 1.55 | 0.456 (inactive) | -1.36 (inactive) | 1.49 (inactive) | 4.09 | 1.26 (inactive) | 1.79 | 1.8 | 1.11 | 1.21 | 1.68 | 2.88 | 1.73 | -0.308 (inactive) | 0.91 | 1.35 | 1.42 | 1.6 | 1.26 | 1.88
